Source: the supplement of paper PMC3334620
In all, about 33,000 sequences were measured (“E-score (-0.5 to 0.5)”: median about -0.04, highest 2% from about 0.36 on). The entries come from a sample that favours the highest values as a whole.

What follows are sequences tested against T1, Hmlalpha2 (UniProt P0CY09) (assay: PBM E-score (8-mer binding enrichment) (E-score (-0.5 to 0.5)); higher = stronger / more preferred TF binding). Settings: protein concentration: 200 nM; construct: GST-full length.
T1 sequence: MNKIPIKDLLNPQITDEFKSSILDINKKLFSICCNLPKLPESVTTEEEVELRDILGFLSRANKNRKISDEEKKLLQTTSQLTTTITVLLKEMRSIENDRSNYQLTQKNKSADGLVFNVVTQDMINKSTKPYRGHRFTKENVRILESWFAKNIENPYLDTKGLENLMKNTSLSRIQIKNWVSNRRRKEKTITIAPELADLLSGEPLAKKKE
Method: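 Universal 'all 10-mer' protein binding microarrays (Agilent AMADID 015681) probed with GST-tagged S. cerevisiae TFs (full-length or DBD) made by in vitro transcription/translation (PURExpress), about 100-200 nM. Bound TF was detected with fluorescent anti-GST. Each ungapped 8-mer (which stands for itself and its reverse complement) is scored by the PBM enrichment score (E-score), a modified Wilcoxon-Mann-Whitney statistic from -0.5 to +0.5, computed with the Universal PBM Analysis Suite. Scale: above 0.35 generally sequence-specific binding.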
For GGTAATAC, the “PBM E-score” value was 0.173. In the case of AAGTACAT, the “PBM E-score” value is reported as 0.383. With AGGTTAAT the “PBM E-score” value was 0.182. With GCGGTGCA the “PBM E-score” value was -0.281. In the case of GATATGTA, the “PBM E-score” value is reported as 0.345. With CTCGAACA the “PBM E-score” value was 0.112. With TGATGTAA the “PBM E-score” value was 0.389. With CACATAGG the “PBM E-score” value was 0.0614. In the case of ATGCGTAC, the “PBM E-score” value is reported as 0.273. For GACGGTCA, the “PBM E-score” value was -0.196. With CCTGTAAC the “PBM E-score” value was 0.093. GACACGTA was tested, and the “PBM E-score” value was 0.293. ATGAGGAA was tested, and the “PBM E-score” value was 0.0377. For CGAGATCG, the “PBM E-score” value was -0.0661. With AAGACAGT the “PBM E-score” value was -0.0478. CTGTACAG was tested, and the “PBM E-score” value was 0.0499. ATGCTGCA was tested, and the “PBM E-score” value was 0.0587. In the case of ATACACGC, the “PBM E-score” value is reported as 0.449. AGTAATAC was tested, and the “PBM E-score” value was 0.211. With CGACACGC the “PBM E-score” value was 0.243. With TAATTACA the “PBM E-score” value was 0.462. AAATGTAT was tested, and the “PBM E-score” value was 0.277. CTTATGTC was tested, and the “PBM E-score” value was 0.117. For CGATGTGA, the “PBM E-score” value was 0.105. With CACAACAC the “PBM E-score” value was 0.306. With TGTAAGAA the “PBM E-score” value was 0.391. With AATAACAA the “PBM E-score” value was 0.267. In the case of ATTACGCG, the “PBM E-score” value is reported as 0.467. In the case of AGATGTAA, the “PBM E-score” value is reported as 0.382. With GACACGAC the “PBM E-score” value was 0.394. In the case of CGTATGTA, the “PBM E-score” value is reported as 0.356. For CAACACAC, the “PBM E-score” value was 0.349. For GAATAACC, the “PBM E-score” value was -0.0464. GTACGAAC was tested, and the “PBM E-score” value was 0.152. For GCCATTTA, the “PBM E-score” value was 0.00861. For TGGATACA, the “PBM E-score” value was 0.17. With GTGGCTGA the “PBM E-score” value was -0.248. In the case of ACATGGCC, the “PBM E-score” value is reported as 0.417. With ATTGTGTC the “PBM E-score” value was 0.233. For ATGTGTTA, the “PBM E-score” value was 0.429. AGTTTCGG was tested, and the “PBM E-score” value was -0.031. For AATCAACA, the “PBM E-score” value was 0.37. With ATTCCCAC the “PBM E-score” value was -0.125. With AACAACGG the “PBM E-score” value was 0.138. With AATGCAGT the “PBM E-score” value was -0.00748. For ACGCTCCT, the “PBM E-score” value was 0.0508. GAAGACAC was tested, and the “PBM E-score” value was 0.0337. With CAACACGC the “PBM E-score” value was 0.367. With ACTTGGAA the “PBM E-score” value was -0.144. GATAAACA was tested, and the “PBM E-score” value was 0.212. In the case of ATGCCTAC, the “PBM E-score” value is reported as -0.224. In the case of ATCGCGTG, the “PBM E-score” value is reported as 0.192. AACAACAC was tested, and the “PBM E-score” value was 0.375. With CCACGTAA the “PBM E-score” value was 0.33. ACATATGC was tested, and the “PBM E-score” value was 0.123. For CAGCCACA, the “PBM E-score” value was -0.111. AGTTTACA was tested, and the “PBM E-score” value was 0.405. With CTACGTTA the “PBM E-score” value was 0.316. With AACGTAAT the “PBM E-score” value was 0.379. ATGTAATG was tested, and the “PBM E-score” value was 0.479. In the case of TCTTAAAA, the “PBM E-score” value is reported as -0.0174. For ATACATCA, the “PBM E-score” value was 0.334. With AATCAACG the “PBM E-score” value was 0.202. With ACTGTTAG the “PBM E-score” value was -0.13. In the case of CTACACCC, the “PBM E-score” value is reported as 0.0904. With CATTTACA the “PBM E-score” value was 0.442. With CTGTATTA the “PBM E-score” value was 0.191. With ATGTCAAC the “PBM E-score” value was 0.374. In the case of ATGTACTA, the “PBM E-score” value is reported as 0.397. AGACACAT was tested, and the “PBM E-score” value was 0.128. For GAATAATA, the “PBM E-score” value was 0.168. For CCTAGGCG, the “PBM E-score” value was -0.303. CTCATGGA was tested, and the “PBM E-score” value was -0.142. For AGTTTACG, the “PBM E-score” value was 0.278. GGACATAA was tested, and the “PBM E-score” value was 0.05. With AGGTTATA the “PBM E-score” value was 0.0651. In the case of AGGTACAC, the “PBM E-score” value is reported as 0.0905. AACATAAT was tested, and the “PBM E-score” value was 0.287. For CCCATGGA, the “PBM E-score” value was -0.1. In the case of ACACACAT, the “PBM E-score” value is reported as 0.379. CTGTAAGC was tested, and the “PBM E-score” value was -0.0257. CCAAAGAA was tested, and the “PBM E-score” value was -0.0602. CACATGGG was tested, and the “PBM E-score” value was -0.0456. For ACATATGG, the “PBM E-score” value was 0.104. In the case of ACAATTTA, the “PBM E-score” value is reported as 0.173. For CACCTATC, the “PBM E-score” value was -0.0688. For AGAATACA, the “PBM E-score” value was 0.366. For ACGTACAA, the “PBM E-score” value was 0.273. GTAATTAC was tested, and the “PBM E-score” value was 0.452. In the case of CCTATGTA, the “PBM E-score” value is reported as 0.433. In the case of CGTCCACA, the “PBM E-score” value is reported as -0.0612. In the case of TGATGCAA, the “PBM E-score” value is reported as 0.0282. With AAGATCAC the “PBM E-score” value was -5e-05. For AATTACCA, the “PBM E-score” value was 0.273. For CGAATCGC, the “PBM E-score” value was -0.169. CTGTTATA was tested, and the “PBM E-score” value was 0.29. In the case of CATCGGTA, the “PBM E-score” value is reported as -0.217. CTGTTACA was tested, and the “PBM E-score” value was 0.281. For ACCATGAT, the “PBM E-score” value was -0.0585. In the case of CACACAGC, the “PBM E-score” value is reported as 0.201. With GTCGCGGA the “PBM E-score” value was -0.252. In the case of CCCGTGTC, the “PBM E-score” value is reported as 0.168. With AGCTCTAT the “PBM E-score” value was -0.102. With GAATTATA the “PBM E-score” value was 0.113. For CCTGTGTC, the “PBM E-score” value was 0.0583. With GCTTGTAC the “PBM E-score” value was 0.243. For CTATGGAC, the “PBM E-score” value was -0.125. For AGCAAACG, the “PBM E-score” value was -0.0759. With TATTGTAA the “PBM E-score” value was 0.318. With CTCTACAC the “PBM E-score” value was 0.368. In the case of AACTAGGG, the “PBM E-score” value is reported as -0.094. For GCCTGTTA, the “PBM E-score” value was 0.139. In the case of CGCGTATA, the “PBM E-score” value is reported as 0.372. GCATGCGA was tested, and the “PBM E-score” value was 0.0698. In the case of GTTGAGCA, the “PBM E-score” value is reported as 0.111. AAACATCC was tested, and the “PBM E-score” value was 0.17. With GCTAACAC the “PBM E-score” value was 0.366. GTTAAACA was tested, and the “PBM E-score” value was 0.375. In the case of GTGAAGAA, the “PBM E-score” value is reported as 0.181. For ACACGCTC, the “PBM E-score” value was 0.399. ACGTACAG was tested, and the “PBM E-score” value was 0.0878. In the case of CTCACATA, the “PBM E-score” value is reported as 0.0587. With GGGTTACA the “PBM E-score” value was 0.218. With ACTGTAAT the “PBM E-score” value was 0.251. For ACACATGG, the “PBM E-score” value was 0.21. For GACACGAA, the “PBM E-score” value was 0.2. ATATGTAG was tested, and the “PBM E-score” value was 0.3. CTCCCTCC was tested, and the “PBM E-score” value was -0.389. With CTTGACTC the “PBM E-score” value was -0.216. With CACCTTCC the “PBM E-score” value was -0.11. For AATACACA, the “PBM E-score” value was 0.467. With GTCGTGTA the “PBM E-score” value was 0.464. For CAAAGGTC, the “PBM E-score” value was -0.233. CATGTCGG was tested, and the “PBM E-score” value was 0.265. GATAAGAC was tested, and the “PBM E-score” value was -0.0897. With CCCTTGCC the “PBM E-score” value was -0.285. ACAGATGC was tested, and the “PBM E-score” value was -0.0548. In the case of ATCTCGGA, the “PBM E-score” value is reported as -0.115. With GCCGCGGC the “PBM E-score” value was -0.242. With GCAACACA the “PBM E-score” value was 0.167. In the case of TACGTCGA, the “PBM E-score” value is reported as 0.0708. With GCGCAACC the “PBM E-score” value was -0.228. TGTTAACA was tested, and the “PBM E-score” value was 0.426. For CACGCGTA, the “PBM E-score” value was 0.277. For CCGGGAAG, the “PBM E-score” value was -0.179. With GCACATAA the “PBM E-score” value was 0.12. GCTGGGAC was tested, and the “PBM E-score” value was -0.263. In the case of AGTTACAG, the “PBM E-score” value is reported as 0.0744. For CTGTTAAG, the “PBM E-score” value was 0.255. CAAAATTC was tested, and the “PBM E-score” value was 0.15. GCCAAACA was tested, and the “PBM E-score” value was -0.107. In the case of AAACACAG, the “PBM E-score” value is reported as 0.318. GCTTAAGC was tested, and the “PBM E-score” value was 0.187. In the case of ACACATAT, the “PBM E-score” value is reported as 0.317. With AGACACGC the “PBM E-score” value was 0.147. In the case of GATTACCC, the “PBM E-score” value is reported as 0.109. With TATACATA the “PBM E-score” value was 0.445. ATTACAAT was tested, and the “PBM E-score” value was 0.385. With ACACGGAG the “PBM E-score” value was 0.315. ATTTAACC was tested, and the “PBM E-score” value was 0.0603. In the case of CTCTAGAC, the “PBM E-score” value is reported as -0.116. In the case of AGTGTTGC, the “PBM E-score” value is reported as 0.169. AATACAAG was tested, and the “PBM E-score” value was 0.386. In the case of ATGTAAAA, the “PBM E-score” value is reported as 0.474. With CCTGTTAA the “PBM E-score” value was 0.288. CACATGCG was tested, and the “PBM E-score” value was 0.141. For AGCACCCA, the “PBM E-score” value was -0.176. GGAAAAAC was tested, and the “PBM E-score” value was 0.0566. CCGGACCG was tested, and the “PBM E-score” value was -0.303. ATCATGTG was tested, and the “PBM E-score” value was 0.209. With GTGAAATA the “PBM E-score” value was 0.185. GGACCTTA was tested, and the “PBM E-score” value was -0.238. For CTATAATA, the “PBM E-score” value was -0.00916.
